Source: PubChem
Most compounds without a hit are left out; they make up all but 3.5% or so of the library.
TWEAK-Fn14 inh – inhibitors of TWEAK-Fn14 signaling, primary screen, luciferase reporter cells, uHTS; TWEAK-stimulated Fn14 reporter cells, luciferase luminescence, 8 h; inhibition, % at 10 µM; 360,000 tested, 2% active; AID 1159606, 2016; in the data active = inhibition above about 50%
PPC-1+TRAIL kill – compounds killing PPC-1 cancer cells with TRAIL present, primary screen, TRAIL potentiator project, ATPLite luminescence, uHTS | PPC-1 cells + TRAIL, ATPLite viability luminescence | cell killing (% activity), % at 4 µM or 5 µM | 220,000 tested, 0.41% active | AID 1443, 2008;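 active = cell killing above 50% in the first pass at 4 µM, then a duplicate retest at 5 µM averaging 50% or more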
TRAIL sens C8 – viability loss with TRAIL in NB7+C8 cells, primary screen, TRAIL sensitizer project, cell-based, ATPlite luminescence; inhibition (viability loss, TRAIL sensitization), % at 10 µM; 360,000 tested, 1% active;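 active = compounds causing at least 50% loss of cell viability in the single-dose screen, relative to plate controls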
TROY signal inh – inhibitors of TROY-driven NF-kB signaling, primary screen, Q293 LMP1-TROYcd cells, NF-kB luciferase, uHTS | Q293 LMP1-TROYcd NF-kB luciferase reporter, 4 h | inhibition, % at 10 µM | 360,000 tested, 0.98% active | AID 1347056, 2019;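 active = compounds whose plate-normalised and pattern-corrected inhibition of the luciferase reporter signal at the single screening dose is 50% or more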
Platelet DG rel – inhibitors of platelet dense granule secretion, primary screen, cell-based, MLPCN, human platelets; human platelet-rich plasma, SFLLRN dense granule ATP release, luminescence; inhibition, %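 (compounds screened at 7.5 µM in platelet-rich plasma)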; 300,000 tested, 0.22% active;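 active = mean replicate score, as percent of positive control, at or above 50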
HSP90 refold inh – HSP90 inhibitors, primary screen, cell lysate, luminescence | Heat shock protein HSP 90 (rabbit reticulocyte lysate; luciferase refolding) | Rabbit reticulocyte lysate, luciferase refolding luminescence, 3 h | inhibition, % at 5.6 µM | 290,000 tested, 0.91% active | AID 1789, 2009;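 active = inhibition above the screen-wide mean plus 3 SD, computed separately per campaign, cut at about 16% in these data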;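 also: inhibitors lower the luminescence because luciferase stays unfolded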
A number is an active result.

What do the screens show for `C#CCn1c(=NC(=O)c2ccc(S(=O)(=O)N3CCc4ccccc4C3)cc2)sc2cc(S(N)(=O)=O)ccc21`?
TWEAK-Fn14 inh: inactive; PPC-1+TRAIL kill: 61; TRAIL sens C8: inactive; TROY signal inh: inactive; Platelet DG rel: inactive; HSP90 refold inh: inactive

How did CCOc1ccc(-c2ccc(SCC(=O)NC3CCCCC3)nn2)cc1 do in these assays?
TWEAK-Fn14 inh: inactive; TRAIL sens C8: inactive; TROY signal inh: inactive; Platelet DG rel: inactive; HSP90 refold inh: inactive

How did CCc1ccc(OCCCC(=O)Nc2ccc(S(=O)(=O)Nc3cc(C)nc(C)n3)cc2)cc1 do in these assays?
TWEAK-Fn14 inh: 55; TRAIL sens C8: inactive; TROY signal inh: inactive; Platelet DG rel: inactive; HSP90 refold inh: inactive

Results for CC(=O)c1ccc2noc(-c3ccc(C)cc3)c2c1 ?
TWEAK-Fn14 inh: inactive; PPC-1+TRAIL kill: inactive; TRAIL sens C8: inactive; TROY signal inh: inactive; Platelet DG rel: inactive; HSP90 refold inh: inactive

Results for O=C(CCCN1C(=O)C(c2ccccc2)Oc2cccnc21)NCc1ccccc1F (stereo not given) ?
TWEAK-Fn14 inh: inactive; TRAIL sens C8: inactive; TROY signal inh: inactive; Platelet DG rel: inactive; HSP90 refold inh: inactive

What do the screens show for `Cc1ccccc1CNC(=O)c1ccccc1C(=O)O`?
TWEAK-Fn14 inh: inactive; PPC-1+TRAIL kill: inactive; TRAIL sens C8: inactive; TROY signal inh: inactive; Platelet DG rel: inactive; HSP90 refold inh: 16

Results for Cc1ccc(Nc2nc(-c3ccccc3)cs2)nc1 ?
TWEAK-Fn14 inh: 75; TRAIL sens C8: inactive; TROY signal inh: inactive; Platelet DG rel: inactive; HSP90 refold inh: inactive

What do the screens show for `CC(C)Oc1ccc(F)cc1-c1cc(C(=O)NCc2cc(C(F)(F)F)cc(C(F)(F)F)c2)[nH]n1`?
TWEAK-Fn14 inh: 51; TRAIL sens C8: inactive; TROY signal inh: inactive

Results for COc1ccc(C(=O)N/C(=C\c2ccccc2)C(=O)Nc2ccccc2C(=O)O)cc1 ?
TWEAK-Fn14 inh: inactive; TRAIL sens C8: inactive; TROY signal inh: inactive; Platelet DG rel: inactive

What do the screens show for `Cc1oc2c(Cl)c(Cl)c(O)c(CN(C)C)c2c1C(=O)c1ccc(Cl)cc1`?
TWEAK-Fn14 inh: 75; TRAIL sens C8: inactive; TROY signal inh: inactive; Platelet DG rel: inactive; HSP90 refold inh: inactive

How did Nc1ccc(C(=O)n2c3ccccc3c3ccccc32)cc1 do in these assays?
TWEAK-Fn14 inh: inactive; PPC-1+TRAIL kill: inactive; TRAIL sens C8: inactive; TROY signal inh: 51; Platelet DG rel: inactive; HSP90 refold inh: inactive

What do the screens show for `COc1ccc(-c2cn3c(C)c(C(=O)N4CCc5ccccc5C4)sc3n2)cc1`?
TWEAK-Fn14 inh: inactive; TRAIL sens C8: inactive; TROY signal inh: inactive; Platelet DG rel: inactive; HSP90 refold inh: 19

How did CC1(C(=O)NS(=O)(=O)C2CC2)CCN(C(=O)c2cc(F)cc(F)c2)C1 (stereo not given) do in these assays?
TWEAK-Fn14 inh: inactive; TRAIL sens C8: inactive; TROY signal inh: inactive

How did c1ccc(CNc2nc(-c3ccccc3)nc3ccccc23)cc1 do in these assays?
TWEAK-Fn14 inh: inactive; TRAIL sens C8: inactive; TROY signal inh: inactive; Platelet DG rel: inactive; HSP90 refold inh: inactive

Results for CC(=O)c1ccc(NS(=O)(=O)Cc2ccc(Cl)cc2)cc1 ?
TWEAK-Fn14 inh: inactive; PPC-1+TRAIL kill: inactive; TRAIL sens C8: inactive; TROY signal inh: 63; Platelet DG rel: inactive; HSP90 refold inh: inactive

What do the screens show for `COc1ccccc1CC(=O)N1CCOCC1`?
TWEAK-Fn14 inh: inactive; TRAIL sens C8: inactive; TROY signal inh: inactive; Platelet DG rel: inactive; HSP90 refold inh: inactive

Results for C[C@H](NC(=O)c1ccccc1Cl)C(=O)Nc1ccccc1F ?
TWEAK-Fn14 inh: inactive; TRAIL sens C8: inactive; TROY signal inh: inactive; Platelet DG rel: inactive; HSP90 refold inh: inactive

Results for Cc1ccc(NC(=O)CSc2cn[nH]n2)cc1 ?
TWEAK-Fn14 inh: inactive; TRAIL sens C8: inactive; TROY signal inh: inactive; Platelet DG rel: inactive; HSP90 refold inh: inactive
